This is a sample that favours compounds with a hit; in the whole collection about 1.3% have one here.
AmpC detergent: inhibitors of E. coli AmpC beta-lactamase with detergent | P00811 | AmpC hydrolysis of nitrocefin, absorbance 480 nm, 0.01% Triton | Potency, µM (highest dose often 114 µM), for inactives: at the top dose activity change, negative = inhibition, most hits filed as inhibitors | 0.041% of 370,000 active;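 further: 0% = no-compound wells and -100% = no-enzyme wells; nearly all actives have a fitted effect of over 25% in size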
Target sequence (P00811 whole entry, looked up): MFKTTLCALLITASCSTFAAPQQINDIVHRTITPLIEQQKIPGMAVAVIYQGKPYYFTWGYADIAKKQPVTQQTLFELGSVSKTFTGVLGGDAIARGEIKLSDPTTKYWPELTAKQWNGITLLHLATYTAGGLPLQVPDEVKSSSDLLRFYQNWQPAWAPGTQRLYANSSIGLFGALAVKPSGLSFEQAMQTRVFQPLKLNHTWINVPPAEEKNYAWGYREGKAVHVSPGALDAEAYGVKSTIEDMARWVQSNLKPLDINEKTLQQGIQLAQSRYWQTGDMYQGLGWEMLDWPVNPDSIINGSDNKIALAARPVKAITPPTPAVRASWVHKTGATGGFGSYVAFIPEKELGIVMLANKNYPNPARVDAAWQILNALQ
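AmpC (5.3 nM in the dispensed reagent) in 20 mM phosphate pH 7.0 with 0.01% (detergent screen) or 0.0001% Triton X-100 was preincubated with compounds for 15 min at room temperature. Nitrocefin was then added from an 800 uM solution, and hydrolysis was followed at 480 nm.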
Giardia FBPA inh: blocks Giardia fructose-bisphosphate aldolase activity; A8B2U2; purified Giardia FBPA; Potency, µM (doses to about 59.6 µM), for the others: at the top dose activity, negative = inhibition, most hits filed as inhibitors; 0.71% of 290,000 active; further: nearly all actives have a fitted effect of over 55% in size
Target sequence (A8B2U2 whole entry, looked up): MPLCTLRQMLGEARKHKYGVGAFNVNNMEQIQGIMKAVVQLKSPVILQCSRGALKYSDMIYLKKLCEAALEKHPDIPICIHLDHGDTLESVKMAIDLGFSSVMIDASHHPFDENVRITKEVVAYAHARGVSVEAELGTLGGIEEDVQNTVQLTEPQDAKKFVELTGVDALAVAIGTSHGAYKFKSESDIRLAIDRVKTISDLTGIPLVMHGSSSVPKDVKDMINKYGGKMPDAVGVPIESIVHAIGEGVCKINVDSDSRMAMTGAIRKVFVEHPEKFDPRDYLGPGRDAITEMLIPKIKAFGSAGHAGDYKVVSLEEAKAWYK
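40 nM FBPA preincubated 10 min at RT with compound (up to 57.5 uM final), then substrate plus GAPDH/TPI/NAD/arsenate coupling and diaphorase/resazurin added. Fluorescence read after 20 min at RT, 525/598 nm.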
AMA1-RON2 inh: inhibitors of Plasmodium falciparum AMA1-RON2 interaction; AlphaScreen AMA1-biotinylated RON2 peptide binding; Potency, µM (highest dose often 58.2 µM), for the others: at the top dose activity change, negative = inhibition, hits mostly inhibitors; 0.2% of 360,000 active; AID 720542;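 further: 0% = vehicle wells and -100% = peptide control; nearly all actives have a fitted effect of over 45% in size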
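AMA1 (3D7) with his tag at 25 nM final met compounds first, then biotinylated RON2 peptide at 25 nM; detection used donor plus acceptor beads, 10 µg/mL apiece, read by AlphaScreen after 30 min at room temperature.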
AmpC no deterg: blocks E. coli AmpC beta-lactamase in detergent-free assay. AID 485341. P00811. 0.52% of 330,000 active. AmpC nitrocefin hydrolysis, absorbance 480 nm, 0.0001% Triton. Potency, µM (titrated, usually from 57.1 µM), for inactives: at the highest dose activity change, negative = inhibition, most hits filed as inhibitors;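 further: plate controls were no compound for no effect and no enzyme for full effect; nearly all actives have a fitted effect of over 20% in size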
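AmpC (5.3 nM in the dispensed reagent) in 20 mM phosphate pH 7.0 with 0.01% (detergent screen) or 0.0001% Triton X-100 was preincubated with compounds for 15 min at room temperature. Nitrocefin was then added from an 800 uM solution, and hydrolysis was followed at 480 nm.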
LmPK inhibitor: LmPK (Leishmania mexicana) enzyme inhibition. Q27686. AID 1721. Potency, µM (top dose mostly 57.5 µM), without a hit: at the top dose activity change, negative = inhibition, hits mostly inhibitors. purified LmPK, Kinase-Glo ATP luminescence, 1 h. 0.37% of 290,000 active
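Purified LmPK (0.1 nM) converted ADP (0.1 mM) to ATP with PEP (0.5 mM) in imidazole buffer pH 7.2 with KCl and MgCl2, 1 h at room temperature. ATP was read by Kinase-Glo luminescence; data normalized to uninhibited and no-enzyme controls.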
* = called active by the depositor. The call rests on the fitted dose curve; in most records, active means well fitted curve in the direction sought with a large enough effect; inconclusive means small, poorly fitted or top-dose-only effect, or another doubt; inactive means no such curve, though single readings can be large; an effect the other way counts as inactive or inconclusive. Unless noted, on the % scale 0 is the no-effect control and ±100 the full control effect; potency means the concentration at half of the fitted maximal effect.

`COc1cccc2c(=O)n(CC(=O)Nc3ccc(F)cc3F)ccc12` gave AmpC detergent inconclusive, Giardia FBPA inh 4%, AMA1-RON2 inh 0%, AmpC no deterg 25µM* and LmPK inhibitor -6%.
For Cc1cc(OCCn2cc(/C(N)=N/O)c3ccccc32)ccc1Cl the results were AmpC detergent inconclusive, Giardia FBPA inh -2%, AMA1-RON2 inh -7%, AmpC no deterg 16µM* and LmPK inhibitor -3%.
Screening C(=N\c1nc2ccccc2[nH]1)/c1cccs1 returned AmpC detergent -8%, Giardia FBPA inh -3%, AMA1-RON2 inh -6%, AmpC no deterg -1% and LmPK inhibitor 14µM*.
Screening Cc1ccc(CN2CCN(/N=C\c3cccc([N+](=O)[O-])c3)CC2)cc1 returned AmpC detergent -3%, Giardia FBPA inh -4%, AMA1-RON2 inh 14µM*, AmpC no deterg 12% and LmPK inhibitor 0%.
For O=C1NC(=O)N(Cc2ccco2)C(=O)/C1=C/c1cccn1CCOc1ccccc1Cl the results were AmpC detergent -12%, Giardia FBPA inh 1%, AMA1-RON2 inh -10%, AmpC no deterg 13µM* and LmPK inhibitor 4%.
`Cn1cc(Cl)c(C(=O)Nc2nccs2)n1` gave AmpC detergent -1%, AMA1-RON2 inh 6%, AmpC no deterg -23% and LmPK inhibitor -3%.
For COc1ccc(CN2C(=O)C(CC(=O)NCCCCc3ccccc3)CC(C(=O)N3CCCCCC3)=C2C)cc1 (configuration not stated) the results were AMA1-RON2 inh -16%.
`COc1cc(O)c(C(=O)c2ccccc2)cc1O` gave Giardia FBPA inh 3.5µM*.
Screening Oc1ccc(-c2cn3ccccc3n2)cc1O returned AmpC detergent -14%, Giardia FBPA inh -7%, AMA1-RON2 inh 22µM*, AmpC no deterg -10% and LmPK inhibitor inconclusive.
Screening Fc1ccc(-n2c(-c3ccc4c(c3)OCO4)n[nH]c2=S)cc1Cl returned AmpC detergent -6%, Giardia FBPA inh 9%, AMA1-RON2 inh 90%, AmpC no deterg -22% and LmPK inhibitor 14µM*.
`O=C1CC(C(=O)Nc2ccccc2)C2(CCCC2)O1` (configuration not stated) gave AmpC detergent inconclusive, Giardia FBPA inh 5%, AMA1-RON2 inh -11%, AmpC no deterg -8% and LmPK inhibitor -3%.
Screening COc1ccc(NC(=O)N2CCCC2C(=O)Nc2ccc(C)cc2C)cc1 (configuration not stated) returned AmpC detergent 9%, Giardia FBPA inh 4%, AMA1-RON2 inh 18%, AmpC no deterg 3% and LmPK inhibitor 0%.
Screening O=C(N/N=C\C=C\c1ccc(Br)cc1)c1ccc2c(c1)OCO2 returned AmpC detergent 45µM*, Giardia FBPA inh 10%, AMA1-RON2 inh 11%, AmpC no deterg -33% and LmPK inhibitor 3%.
For COc1ccc(-c2csc3ncnc(N4CCN(S(=O)(=O)c5ccc(C(C)=O)cc5)CC4)c23)cc1 the results were AmpC detergent inconclusive, AMA1-RON2 inh -5% and AmpC no deterg 32µM*.
For COc1ccc(-c2ccc(C(=O)NCc3ccc(N4CCN(C)CC4)cc3)c3occc23)c(C)c1 the results were AMA1-RON2 inh 16µM*.
Screening N/C(=N\N=C\c1ccc2c(c1)OCO2)c1nonc1N returned AmpC detergent inconclusive, Giardia FBPA inh 1%, AMA1-RON2 inh 5%, AmpC no deterg -20% and LmPK inhibitor 11µM*.
`CCC(=O)Nc1cnc(NC(=O)c2cccc(F)c2)cc1C` gave AmpC detergent inconclusive, Giardia FBPA inh -1%, AMA1-RON2 inh 20%, AmpC no deterg -23% and LmPK inhibitor 20µM*.
Fc1ccc(N2CCN(c3nc4ccccc4c4nc(-c5cccnc5)nn34)CC2)cc1 was read as AmpC detergent 18%.
Screening Cc1ccc(NC(=O)CSc2nc(N)c3cc4c(nc3n2)CCCC4)cc1 returned AmpC detergent -5%, Giardia FBPA inh 5%, AMA1-RON2 inh 30%, AmpC no deterg 14µM* and LmPK inhibitor 0%.
Screening CC(C)c1ccccc1NC(=O)Cn1c(/C=C/c2ccccc2)nc2ccccc21 returned AmpC detergent -7%, Giardia FBPA inh 1%, AMA1-RON2 inh -1%, AmpC no deterg -45% and LmPK inhibitor -8%.
Screening CSc1nc2c(cnn2-c2ccc(C)c(C)c2)c(=O)[nH]1 returned AmpC detergent inconclusive, Giardia FBPA inh 0%, AMA1-RON2 inh -1%, AmpC no deterg -20% and LmPK inhibitor 2%.
`Cn1c(=O)c(Oc2cc(Cl)cc(Cl)c2)nc2ccccc21` gave AmpC detergent 2%, Giardia FBPA inh -1%, AMA1-RON2 inh 14%, AmpC no deterg 0.4µM* and LmPK inhibitor 4%.
For COc1ccc(/C=N/NC(=O)c2ccccc2O)cc1Cn1cc([N+](=O)[O-])cn1 the results were AmpC detergent -5%, Giardia FBPA inh 5%, AMA1-RON2 inh 57%, AmpC no deterg 6.3µM* and LmPK inhibitor 0%.
Screening COc1ccncc1-c1csc(C(O)c2ccccc2)n1 (configuration not stated) returned AMA1-RON2 inh 2%.
Screening O=C(/C=C/c1ccc(OC2CSC2)cc1)c1ccccc1 returned AmpC detergent -9%, Giardia FBPA inh 0%, AMA1-RON2 inh 40%, AmpC no deterg -57% and LmPK inhibitor 25µM*.
`CCOC(=O)c1cc(C#N)c(=S)[nH]c1C` gave AmpC detergent -2%, Giardia FBPA inh -10%, AMA1-RON2 inh 88%, AmpC no deterg -9% and LmPK inhibitor -6%.
CCOC(=O)c1c(NC(=O)CC)sc(C(=O)NC2CCCC2)c1C was read as AmpC detergent -5%, Giardia FBPA inh 14%, AMA1-RON2 inh -3%, AmpC no deterg 3% and LmPK inhibitor -1%.
`Oc1c(Cl)cc(Cl)cc1C(C#Cc1ccccc1)N1CCOCC1` (configuration not stated) gave AmpC detergent 1%, Giardia FBPA inh 9%, AMA1-RON2 inh -4%, AmpC no deterg 0.32µM* and LmPK inhibitor 2%.
For O=C(NCC1CCCO1)C1CCN(C(=O)c2ccc(Br)cc2)CC1 (configuration not stated) the results were AmpC detergent -1%, Giardia FBPA inh -1%, AMA1-RON2 inh 2%, AmpC no deterg 4µM* and LmPK inhibitor -9%.
For COc1cccc2c(=O)n(CC(=O)N3CCCc4ccccc43)ccc12 the results were AmpC detergent inconclusive, Giardia FBPA inh -2%, AMA1-RON2 inh -3%, AmpC no deterg 1% and LmPK inhibitor 10%.
`C=C[C@@H](C1=CC(=O)C(OC)=C(OC)C1=O)c1ccccc1` gave Giardia FBPA inh 22µM*.
For Cc1ccc(NS(=O)(=O)c2ccc(Br)cc2)nc1 the results were AmpC detergent 1%, Giardia FBPA inh 0%, AMA1-RON2 inh 0%, AmpC no deterg -7% and LmPK inhibitor 0%.
